MITF inh – human MITF inhibition, primary screen; inhibition, % at 2.6 µM; 650,000 tested, 0.91% active; O75030; AlphaScreen MITF homodimerization, bead proximity signal; in the data active = inhibition above about 50%
Target sequence (O75030 whole entry, looked up): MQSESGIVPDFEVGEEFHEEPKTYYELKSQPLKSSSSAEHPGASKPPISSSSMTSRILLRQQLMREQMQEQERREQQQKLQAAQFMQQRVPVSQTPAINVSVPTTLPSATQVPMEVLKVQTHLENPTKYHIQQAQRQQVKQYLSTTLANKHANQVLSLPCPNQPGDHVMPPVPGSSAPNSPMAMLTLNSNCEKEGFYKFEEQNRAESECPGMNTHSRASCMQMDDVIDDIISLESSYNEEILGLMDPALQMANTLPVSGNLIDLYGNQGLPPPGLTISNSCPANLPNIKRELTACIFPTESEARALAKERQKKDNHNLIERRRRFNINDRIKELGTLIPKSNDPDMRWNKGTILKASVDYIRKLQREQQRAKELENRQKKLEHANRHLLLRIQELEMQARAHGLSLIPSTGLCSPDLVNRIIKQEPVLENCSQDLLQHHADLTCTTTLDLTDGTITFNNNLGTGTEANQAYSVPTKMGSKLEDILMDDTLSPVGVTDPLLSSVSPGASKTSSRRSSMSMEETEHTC
TEAD-YAP inh – TEAD-YAP interaction inhibition; 640,000 tested, 1.4% active; inhibition, % at 9.12 µM; AID 1259422; HEK-TIYL cells, TEAD-Gal4/YAP UAS-luciferase luminescence; in the data active = inhibition above about 32%
FBW7 act – human FBW7 E3 ligase activation, primary screen; 650,000 tested, 0.13% active; Q969H0; normalized activity (activation), % at 26.1 µM; AlphaScreen FBW7–phospho-cyclin E peptide binding, activator screen; AID 1259310; in the data active = normalized activity above about 1.9%;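 also: purified mutant Fbw7 with reduced substrate affinity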
GPR151 ag – human GPR151 activation. Q8TDV0. AID 1508602. activation, % at 11.2 µM. 650,000 tested, 1% active. PathHunter beta-arrestin GPR151 cells, luminescence; in the data active = activation above about 4.9%
Numbers stand for hits; n = inactive; x = no result given. Shown are actives, neighbours in structure and some others; about 3.4% of the full set was active somewhere.

SMILES | MITF inh | TEAD-YAP inh | FBW7 act | GPR151 ag
COc1ccc(NC(=O)CSc2nccn(-c3ccc(F)cc3)c2=O)cc1 | n | n | n | n
COc1ccc(S(=O)(=O)Nc2ccc(OC)cc2OC)cc1 | n | 61 | n | n
Cc1ccc(OCC(=O)Oc2cccc(NC(=O)c3ccccc3Cl)c2)cc1C | n | 61 | n | n
C[C@H]1CC[C@H]2C(=O)O[C@H](CO)CN2[C@@H]1c1ccc(Br)cc1 | n | x | n | n
CCOC(=O)Cn1cc(C(=O)OC)c2ccccc21 | n | n | 2.3 | n
Cc1cc(Cl)cc(Cl)c1OCC(=O)N1CCN(c2ccc([N+](=O)[O-])cc2)CC1 | n | n | n | n
CC(C)CC(c1nnnn1C1CCCCC1)N1CCN(C(=O)c2ccco2)CC1 (configuration not stated) | n | n | n | n
CCOC(=O)c1ccc(NC(=O)c2sc(N)c(C(=O)OCC)c2C)cc1 | n | 61 | n | n
CC(=O)NS(=O)(=O)c1ccc(NC(=O)COc2ccc(C)cc2)cc1 | n | n | n | n
C/C(O)=C/c1nc2cccnc2nc1/C=C(/C)O | 73 | n | n | n
O=C(CNS(=O)(=O)c1ccccc1)NCC(=O)OCC(=O)c1ccc(Cl)cc1Cl | n | n | n | n
COc1ccc(C)cc1NC(=O)NN1CCOCC1 | n | n | n | n
COc1ccc(N(/C=C2\Sc3ccccc3C2=O)C(=O)c2ccccc2)cc1 | n | 54 | n | n
CC(=O)c1ccc(/C=C/c2nc3ccccc3n2C)o1 | n | 53 | n | n
O=[N+]([O-])c1cc(C2C=C(c3ccc(Cl)cc3)Nc3nc4ccccc4n32)ccc1Cl (configuration not stated) | n | n | n | n
COc1cc(NC(=O)c2sc3ncnc(N4CCN(c5ccccc5F)CC4)c3c2C)cc(OC)c1OC | n | 32.2 | n | n
Cc1sc(NC(=O)c2ccncc2)nc1-c1ccc2c(c1)CCN2C(=O)C1CC1 | n | 38.4 | n | n
COc1ccc(-c2cc(=O)c3ccc(O)cc3o2)cc1 | n | 55.7 | n | n
O=C(O)CCC(=O)N(Cc1cccnc1)Cc1cccc(F)c1 | n | 49 | n | n
O=c1cc2oc3cc(O)c(O)cc3c(-c3ccccn3)c-2cc1O | 86 | n | n | n
CCOc1ccccc1CN1CCC(N2CCOCC2)CC1 | n | n | n | n
Cc1cccc2c1-c1sc(C(=O)NCCCN3CCOCC3)cc1CO2 | n | n | n | n
Cc1cccc(OCCCC(=O)Nc2nc3ccccc3[nH]2)c1 | n | 71 | n | n
CCCOc1ccc(CSc2n[nH]c(C)n2)cc1 | n | 81.8 | n | n
O=C(NCc1ccco1)c1cccn2c(=O)c3cc4ccccc4cc3nc12 | n | n | n | n
SMILES | MITF inh | TEAD-YAP inh | FBW7 act | GPR151 ag
Cc1c2c(=O)n(-c3nc4ccccc4s3)[nH]c2cc(=O)n1Cc1ccccc1 | 71 | n | n | n
COc1ccc(Nc2nc(-c3c(C)nc4ccccn34)cs2)cc1 | n | 62 | n | n
COc1ccc2oc(-c3cccs3)cc(=O)c2c1 | n | 42.5 | n | n
N#Cc1ccc(-c2ccccc2)nc1SCc1ccccc1F | n | 43 | n | n
CC(C)(C)c1ccc(C2CC(=O)C3=C(C2)Nc2ccccc2N(C(=O)CCC(=O)O)C3c2cccnc2)cc1 (configuration not stated) | n | n | n | n
Cn1c(=O)oc2cc(S(=O)(=O)N3CCc4ccccc43)ccc21 | n | 49.5 | n | n
CCNc1nc(Nc2ccccc2)c2cnn(C)c2n1 | n | n | n | n
CCOc1c(Cl)cc(C(=O)NC(C)(C)C)cc1Cl | n | n | n | n
Cc1ccc(-n2nc3c(c2NC(=O)c2cc([N+](=O)[O-])ccc2Cl)CSC3)cc1 | n | 63 | n | n
COc1cnc2c(n1)c(=O)n(C)c(=O)n2C | n | n | n | n
Cc1ccc(CCC(=O)Nc2ncc(Cc3ccc(Cl)cc3)s2)o1 | n | 57 | n | n
Cc1ccc(-c2cccc3cnc(NC4CCN(C(=O)N5CCCC5)C4)nc23)cn1 (configuration not stated) | n | n | n | n
CN(C)CCN(Cc1cc2cc3c(cc2[nH]c1=O)OCCO3)C(=O)Nc1ccccc1 | n | n | n | n
CC1Cc2nc(SCC(=O)Nc3ccccc3F)n(Cc3ccccc3)c(=O)c2S1 (configuration not stated) | n | n | n | n
COc1cc(C(=O)Nc2cccnc2)ccc1OCc1c(Cl)cccc1Cl | n | 39 | n | n
COCCNc1nc2cc(OC)c(OC)cc2c2nc(-c3ccccc3)nn12 | n | n | n | n
c1nc(NC2CC2)c2[nH]c(Nc3ccc(N4CCOCC4)cc3)nc2n1 | n | 35 | n | n
COc1ccc(CCNc2nnc(Sc3nnnn3-c3ccccc3)s2)cc1OC | n | 54.2 | n | n
O=[N+]([O-])c1ccc(CNC2CCCC2)cc1 | n | n | n | n
COc1ccc(CN2CCN(Cc3cccc(C)c3)CC2)c(OC)c1OC | n | n | n | n
COC(=O)C(C)N1C(=O)S/C(=C/c2ccc(Cl)cc2)C1=O (configuration not stated) | n | n | n | n
Cc1noc(C)c1-c1nc(NCCN2CCOCC2)c2ncn(C3CCCCC3)c2n1 | n | n | n | n
O=c1cc(-c2ccccc2)[nH]n1-c1nc2ccccc2[nH]1 | n | n | n | n
COC(=O)C1=C(C)NC(S)=C(C#N)C1c1cccs1 (configuration not stated) | n | n | n | n
O=C(CSc1nncn1-c1ccccc1)Nc1nc2c(F)c(F)c(F)cc2s1 | n | n | 3.9 | n
SMILES | MITF inh | TEAD-YAP inh | FBW7 act | GPR151 ag
Cc1nc(NCC2COc3ccccc3O2)c2c(C)c(C)sc2n1 (configuration not stated) | n | 47 | n | n
O=C(NC1CCN(S(=O)(=O)c2cccc(Cl)c2)CC1)c1ccco1 | n | n | n | n
COc1ccccc1NC(=O)Cn1c(C)cc(=O)c2cccc(OC)c21 | n | 37 | n | n
c1ccc2[nH]c(CNc3nc(N4CCOCC4)nc4c3ncn4C3CCCCC3)nc2c1 | n | 74 | n | n
CN1CCN(c2ccc([N+](=O)[O-])cc2C(=O)Oc2ccccc2)CC1 | n | n | n | n
COC(=O)c1nc2n(n1)C(c1cc(OC)c(OC)c(OC)c1)C=C(c1cccs1)N2 (configuration not stated) | n | 52 | n | n
Cc1nc(SCC(=O)N(C(C)C)C(C)C)c2c(C)c(C)sc2n1 | n | 51 | n | n
CCN1C(=O)N(CC)C(NNC(N)=S)C1NNC(N)=S (configuration not stated) | n | 90 | n | n

Screening data deposited in PubChem by The Scripps Research Institute Molecular Screening Center.
